According to PubChem BioAssay AID1766 (National Center for Advancing Translational Sciences (NCATS), 2009):
Among all 290,000 compounds or so, fewer than 10 were called active. Another 3% or so got no clear call; they are omitted. Only a sample is shown. Values without a mark were called inactive. Calls come from the whole dose curve; as a rule, active = well fitted curve in the direction sought with a large enough effect in the polarisation (not every such curve was filed as active); inconclusive = small, poorly fitted or top-dose-only effect, or effect the other way, or a change in a side signal; inactive = no such curve, though single readings can be large or run the other way; the % refers to the polarisation.

assay: qHTS Assay for Inhibitors Targeting the Menin-MLL Interaction in MLL Related Leukemias: Competition With Fluorescein Labeled MLL-derived Peptide; details: Fluorescence polarization, fluorescein-MLL peptide displacement from menin; series mostly up to 61.4 µM; FP activity change: at the top concentration; note: % of control where 0% means no effect
From the text: qHTS Assay for Inhibitors Targeting the Menin-MLL Interaction in MLL Related Leukemias NIH Chemical Genomics Center [NCGC] NIH Molecular Libraries Probe Centers Network [MLPCN] MLPCN Grant: MH084875-01A1 Assay Submitter (PI): Jolanta Grembecka, Tomasz Cierpicki, University of Virginia Translocations of the MLL (Mixed Lineage Leukemia) gene are frequently found in human leukemias affecting both children and adults. Fusion of MLL to one of more than 60 genes results in generation of oncogenic proteins upregulating Hox genes, which are vital to blood cell development. Patients harboring fusion of the MLL gene suffer from aggressive leukemias and respond poorly to available therapies. All of the oncogenic fusion proteins have a preserved N-terminal fragment of MLL that has been identified to interact with menin. It has been recently discovered that association with menin is critical to the leukemogenic activity of the MLL fusion oncoproteins. Selective targeting of the menin-MLL interaction could provide an attractive therapeutic approach to develop novel drugs for MLL-related leukemias. Small molecules blocking the menin-MLL interaction should reverse the oncogenic potential of MLL fusion proteins. We have developed and optimized a fluorescence polarization-based assay for the identification of Menin-MLL inhibitors. The assay was run employing two different MLL-derived peptides. The present assay uses a 12 amino acid peptide labeled with fluorescein at its N-terminus. This peptide consists of the menin high affinity binding motif from MLL and is potently bound by menin. Another peptide with a mutated sequence, labeled with Texas Red, was used in parallel as a less stringent screen for inhibitors.
The Menin protein, the MLL-wild type (w.t.) derived peptide (N-terminal 12 amino acids), the MLL-derived peptide labeled with Texas Red and the MLL-w.t. peptide labeled with Fluorescein were kindly supplied by laboratory of Dr. Jolanta Grembecka, University of Virginia. All protein and peptide solutions were stored in single use aliquots at -80C. The Eu3+ Cyrptate-conjugated mouse monoclonal antibody anti-6 Histidine (Eu3+-AB) and the Streptavidin-XL665 conjugate (XL665) were purchased from Cisbio International (Bedford, MA). All antibody and XL665 conjugate solution stocks were stored in single use aliquots at -20C. The Buffer components for all assays were purchased from Sigma-Aldrich (St. Louis, MO) and Invitrogen (Carlsbad, CA). FP Assay Reagents: 1. FP reaction buffer: 50 mM Tris-HCl pH 7.5, 50 mM NaCl, 1mM DTT. Before use, 0.05% BSA is added. 2. Menin protein, MLL-w.t. labeled with fluorescein, MLL-mutant peptide labeled with texas red. Stored in singe use aliquots at -80C. 3. MLL-w.t. unlabeled peptide as positive control: 10 uM final in FP buffer. FP Assay Procedure: 1. Prepare Menin at 200 nM, MLL-w.t.-fluorescein at 25 nM, and MLL-mutant-texas red at 50 nM mixture in FP buffer. 2. Prepare Menin at 200 nM, MLL-w.t.-fluorescein at 25 nM, MLL-mutant-texas red at 50 nM, and 10 uM MLL-w.t. unlabeled mixture in FP buffer. 3. Prepare MLL-w.t.-fluorescein at 25 nM and MLL-mutant-texas red at 50 nM mixture in FP buffer. 3. Dispense 4 ul per well of reagent in step 1 in columns 2, 4 - 48 in a black 1536 well plate, dispense 4 ul per well of reagents from steps 2 and 3 in columns 1 and 3 respectively. Incubate plate at ambient for 15 minutes. 4. Transfer 23 nl per well of compound to plate and incubate at ambient for 1 hr. 5. Read fluorescence polarization for each label using the PerkinElmer Envision. Envision protocol for fluorescein: FITC FP Dual Enh Mirror, Excitation filter 480, Emission filter (1) P-pol 535, Emission filter (2) S-pol 535 Envision protocol for texas red: FP Dual Enh Mirror, Excitation filter 555, Emission filter (1) P-pol 632, Emission filter (2) S-pol 632

Row | SMILES | FP activity change
1 | CC1Sc2ccc(S(=O)(=O)CCC(=O)NCc3ccccc3Cl)cc2NC1=O (stereo unspecified) | -0.854%
2 | CC(O)c1ccc(OCCN(C)c2ccccn2)cc1 (stereo unspecified) | 0.254%
3 | CC(O)COc1ccccc1 (stereo unspecified) | -1.98%
4 | CN(CC(=O)Nc1ccc(F)cc1)C(=O)c1ccc(-c2ccc(Cl)cc2)o1 | 0.512%
5 | CC(C)[C@@H]1COC(c2cccc(C3=N[C@H](C(C)C)CO3)c2)=N1 | 1.68%
6 | COc1ccc(OCc2cc(C(=O)N3CCCC3)no2)c2ccccc12 | -0.316%
7 | c1cnc(N2CCN(c3ccc4ccccc4n3)CC2)nc1 | -2.01%
8 | Cc1cc(=O)n2[nH]c(-c3cccc(Cl)c3)cc2n1 | -4.41%
9 | CCCCCC(O)(CCN1CCCCC1)c1ccccc1 (stereo unspecified) | -1.88%
10 | Cc1cc(C)cc(OCC(=O)NC(C)c2ccccc2)c1 (stereo unspecified) | 6.39%
11 | O=c1[nH]cccc1-c1nc2ccccc2n1Cc1ccc(Cl)cc1 | -1.47%
12 | CCCc1cc(=O)n2[nH]c(C)c(-c3ccc(Cl)cc3)c2n1 | -3.54%
13 | O=C1CCN(CCc2ccccc2)CCN1CCOc1ccccc1 | -5.61%
14 | Cc1cc(C)c(C#N)c(Nc2cccc(Br)c2)n1 | -1.91%
15 | O=C(NCCS(=O)(=O)N1CCN(c2ccccc2F)CC1)c1ccc(Br)o1 | -2.26%
16 | CCc1ccccc1OCC(=O)Nc1ccc2c(c1)OCCO2 | -1.07%
17 | Oc1ccc(C2Nc3cccc4cccc(c34)N2)cc1 | 1.81%
18 | Cc1ccc(-c2csc(NC3OC(=O)c4ccccc43)n2)cc1 (stereo unspecified) | 0.604%
19 | Cc1n[nH]c(=O)c2c1nnn2Cc1ccc(F)cc1 | 1.28%
20 | COc1ccc(NC(=O)C/C(C)=N/NC(=O)c2cnccn2)cc1Cl | -0.652%
21 | CS(=O)(=O)N1CCN(C(=O)CSc2ccccc2)CC1 | 0.441%
22 | COc1ccc2c(c1)c(C(=O)N/N=C/c1cccs1)c(C)n2C | -1.26%

Row | SMILES | FP activity change
23 | CC(C)OC(=O)c1ccc(COc2ccc3ccc(=O)oc3c2)o1 | 0.0912%
24 | CNC(=O)c1sc(Nc2ccc(OCc3ccccc3)cc2)nc1C | -0.434%
25 | Cc1cccc(C)c1NC(=S)N1CCCCCC1 | 10.5%
26 | Cc1ccc(O)c(CNc2nc3ccccc3[nH]2)c1 | 0.249%
27 | COCCNC(=O)c1ccc2nc(Cc3ccc(OC)c(OC)c3)oc2c1 | 0.18%
28 | CCCc1cc(=O)[nH]c(SCC(=O)N2C(C)CCCC2C)n1 (stereo unspecified) | 1.47%
29 | COc1cc(CNCc2ccc(OC)c3ccccc23)cc(OC)c1OC | -0.733%
30 | Cc1ccc2oc(C(=O)N3CCN(C)C[C@@H]3C(C)C)c(C)c2c1 | -0.0815%
31 | O=C(Nc1cccc(C(F)(F)F)c1)c1cc(Br)cc(Br)c1O | -4.54%
32 | CC(C)(C)c1ccc(SCCc2ccncc2)cc1 | -0.793%
33 | COc1ccc(C(C(=O)NC(C)(C)C)N(Cc2ccc(F)cc2)C(=O)CCC(=O)Nc2cc(C)on2)cc1 (stereo unspecified) | 5.96%
34 | CCOC(=O)c1ccc(NC(=O)Cc2cccs2)cc1 | 3.73%
35 | CCOc1ccc(N/C=C/C(=O)c2ccccc2)cc1 | -1.74%
36 | COc1ccc(N2CCN(S(=O)(=O)CCNC(=O)C34CC5CC(CC(C5)C3)C4)CC2)cc1 | -5.62%
37 | COc1ccc(/C=N/OCc2ccccc2C#N)c(OC)c1 | -2.05%
38 | CCn1c(SCC(=O)NC2CC2)nnc1-c1ccccc1OC | 0.14%
39 | COc1cc2ccccc2cc1C(=O)Nc1ccccc1C | -3.04%
40 | CSCCNC(=O)c1ccc2nc(Cc3ccccc3F)oc2c1 | 2.14%
41 | CC(c1ccccn1)N(C)C(=O)c1ccc2nc(Cc3cccc(Cl)c3)oc2c1 (stereo unspecified) | 1.12%
42 | CCCOc1ccc(/C=N/NC(=O)C2CC2)c(OCCC)c1 | -5.37%
43 | O=C(CN1CCc2cc3c(cc2C1)OCCCO3)Nc1ccccc1 | 1.44%
44 | CCn1cc(/C=C(\NC(=O)c2cc(OC)c(OC)c(OC)c2)C(=O)N2CCN(C)CC2)c2ccccc21 | 0.178%

Row | SMILES | FP activity change
45 | COc1cccc(NC(=O)C2CCCN(c3ncnc4c3nc3n4CCCCC3)C2)c1 (stereo unspecified) | 0.562%
46 | CCCc1ccc(OCCNC(=O)c2ccccc2Br)cc1 | -4.26%
47 | O=S(=O)(NCc1ccc(Cl)cc1Cl)c1cccs1 | -3.15%
48 | CC(CN1CCCCC1)c1ccccc1 (stereo unspecified) | 4.36%
49 | COc1ccc(/C(C)=N\NC(=O)c2ccc(-c3ccccc3)cc2)c(F)c1 | -4.21%
50 | Cc1ccccc1NC(=O)CSc1nc2ccc(Nc3nc(N4CCOCC4)nc(N4CCOCC4)n3)cc2s1 | 1.23%
51 | CCOC(=O)Nc1ccc2c(c1)N(C(=O)CCCl)c1ccccc1[S@]2=O | -0.773%
52 | CSc1nccc(NC(=O)c2ccc(C(C)(C)C)cc2)n1 | -1.11%
53 | O=C(c1cc(COc2cccc(C(F)(F)F)c2)on1)N1CCSCC1 | 1.74%
54 | Oc1ccccc1-c1cc(-c2ccc(Cl)cc2)n[nH]1 | -1.42%
55 | CC1CCC2CCCCC2N1C(=O)c1cc([N+](=O)[O-])cc([N+](=O)[O-])c1 (stereo unspecified) | 1.44%
56 | Cc1ccc(C(=O)Nc2nnc(C3=COCCO3)o2)cc1C | -0.415%
57 | N#C[C@]1(S(=O)(=O)c2ccccc2)C[C@@H]2ON=C(c3cccc(Br)c3)[C@@H]2C1 | 6.98%
58 | O=C(N/N=C/c1cccc(OCc2ccccc2)c1)c1ccc(Br)o1 | 2.42%
59 | N#CC(C#N)=CN=c1ccn(Cc2ccc(Cl)cc2Cl)cc1 | -5.78%
60 | FC(F)(F)C1CCCN(c2nsc3ccccc23)C1 (stereo unspecified) | -1.66%
61 | N=c1oc2ccccc2cc1C(=O)NCc1ccccc1 | 15.1%
62 | COCCCNc1nc2c(-c3cccc(C)c3)nnn2c2ccc(Cl)cc12 | -4.76%
63 | O=C(NCCNc1ccccc1[N+](=O)[O-])c1ccccc1F | -2.51%
64 | N#CCc1ccc(NC(=O)c2ccccc2C(=O)Nc2ccc(CC#N)cc2)cc1 | -1.6%
65 | CCn1cc(CN2CCC(C(=O)Nc3cccc(-c4cccc(Cl)c4)c3)CC2)c(C)n1 | -0.667%
66 | Cc1ccc(CCNC(=O)c2ccc3nc4ccccc4c(=O)n3c2)cc1 | -0.476%
